# Screening results (PubChem)
# 3CLpro inhibitor – SARS-CoV 3CLpro protease inhibition; P0C6X7; recombinant SARS-CoV 3CLpro, quenched FRET peptide cleavage; inhibition, % at 6 µM; actives 0.14% (n = 290,000); in the data active = inhibition above about 12%
# GDH-TPI counter-1 – inhibits GDH-TPI coupling enzymes, artifact for Mtb FBA screen. GDH-TPI coupled enzyme counterscreen, NADH absorbance. inhibition, % at 4.8 µM. actives 1.2% (n = 360,000). AID 588335; in the data active = inhibition above about 30%;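 note: 0% = DMSO wells and 100% = wells lacking the enzyme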
# Vc quorum ag – inducers of Vibrio cholerae quorum light production without autoinducers; V. cholerae BH1578 lux reporter, luminescence, 6 h; activation, % at 18.7 µM; actives 0.16% (n = 350,000); in the data active = activation mostly above about 9.7%, no sharp cut-off
# PrPC TRFRET – inhibitors of human cell surface prion protein PrPC; P04156; TR-FRET read-out; inhibition, % at 13.8 µM; actives 0.43% (n = 370,000); AID 720596; in the data active = inhibition above about 24%; note: 0% = median of the test wells and 100% = reference compound wells
# FBA Mtb inh – Mtb fructose-bisphosphate aldolase inhibition | P9WQA3 | purified M. tuberculosis FBA, fluorescence read-out | inhibition, % at 1 µM | actives 2.3% (n = 360,000) | AID 588726;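 note: 0% = vehicle and 100% = reference inhibitor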
# Target sequence (P9WQA3 whole entry, looked up): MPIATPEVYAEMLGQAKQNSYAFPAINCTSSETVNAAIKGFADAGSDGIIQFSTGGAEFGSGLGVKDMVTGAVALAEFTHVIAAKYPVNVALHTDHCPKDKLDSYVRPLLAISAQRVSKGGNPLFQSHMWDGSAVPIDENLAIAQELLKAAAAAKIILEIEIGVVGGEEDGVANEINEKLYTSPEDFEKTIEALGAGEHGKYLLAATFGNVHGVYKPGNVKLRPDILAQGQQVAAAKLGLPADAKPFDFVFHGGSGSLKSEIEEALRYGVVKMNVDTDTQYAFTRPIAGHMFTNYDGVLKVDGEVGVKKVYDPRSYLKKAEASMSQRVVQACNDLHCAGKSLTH
# Mtb FBA inh conf – Mtb FBA inhibition, confirmed; actives 78% (n = 5,600); inhibition, % at 1 µM; shares compounds with FBA Mtb inh; AID 651616; purified M. tuberculosis FBA, fluorescence read-out;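 note: 0% = vehicle wells and 100% = reference inhibitor wells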
# GDH-TPI counter-2 – GDH-TPI inhibition counter-screen for FBA inhibitors; shares compounds with FBA Mtb inh; GDH-TPI coupled enzyme counterscreen, fluorescence; inhibition, % at 1 µM; actives 81% (n = 5,600); AID 652141; in the data active = inhibition above about 10%
# Active calls of the source: *; i = inactive; · = no result given; + = active, no number; ! = not active in a repeat. Only some compounds are listed: those with a hit (about 3.9% of all), similar ones and a draw of the others. Cut-off read from the data, not from the text of the source, unless noted: active = inhibition above about 27%; inactive = the rest.
SMILES,3CLpro inhibitor,GDH-TPI counter-1,Vc quorum ag,PrPC TRFRET,FBA Mtb inh,Mtb FBA inh conf,GDH-TPI counter-2
Cc1ccc(-c2nc(CN3CCCCC3)cc(CN3CCCCC3)c2O)cc1,-2,8,0,6,59*,144*,122*
O=C(N/N=C/c1c(O)n(CCC2=CCCCC2)c(=S)[nH]c1=O)c1ccccc1,4,21,-3,2,4,·,·
Cc1c(C)c2ccc(OCC(=O)N3CCN(c4ccc(F)cc4)CC3)c(C)c2oc1=O,-2,6,i,-1,-5,·,·
Cc1ccc(-n2c(C)nnc2SCC(=O)NC2CCCC2)cc1,0,-12,i,4,2,·,·
Fc1ccccc1OCCCN1CCOCC1,0,-11,0,-1,-1,·,·
CC(C)OC(=O)c1cc2c(ccn2C)n1CC(=O)N1CCC(Cc2ccccc2)CC1,-2,4,-3,-1,3,·,·
Cn1c(N)nc2ccccc2c1=O,3,-1,1,-4,28*,34*,22*
CCC(=O)N(CCc1ccccc1)Cc1cc2cc3c(cc2[nH]c1=O)OCO3,3,14,0,-3,40*,36*,26*
CCOCCCNC(=O)c1cc2c(=O)[nH]c3ccccc3c2s1,-5,11,i,3,71*,+,+
COc1ccc2c(c1)cc(C(=O)N[C@@H](CCSC)C(=O)N1CCC[C@H]1C(=O)O)n2C,0,9,0,-8,111*,0,-1
O=C(Cc1ccccc1F)Nc1cc(S(=O)(=O)N2CCCCC2)ccc1N1CCOCC1,·,2,2,0,1,·,·
O=C(OCc1ccccc1Cl)c1cccnc1Cl,4,-1,1,3,1,·,·
Cc1cccc(NC(=O)N2CCN(Cc3ccc4c(c3)OCO4)CC2)c1C,8,8,0,-3,-2,·,·
O=C(NCC1CC1)c1ccc(-c2cn[nH]c2)c2ccoc12,·,6,0,9,27*,43*,31*
O=c1cc(CN2CCN(c3ccccc3)CC2)c2ccccc2o1,·,·,·,0,-2,·,·
Cc1cccc2cc(C#N)c(NCCCn3ccnc3)nc12,5,-3,i,-5,39*,152*,139*
CCCOc1ccc(-c2nc(C#N)c(N3CCN(C)CC3)o2)cc1,-3,4,i,5,40*,-5,1
CCOC(=O)COc1nc(-c2ccc(C)cc2)cc(-c2ccco2)c1C#N,-1,-12,i,-2,1,·,·
CCCC(=O)Nc1nc2ccc(C(=O)OCC)cc2s1,0,-4,0,5,2,·,·
C(=N\N(c1ccccc1)c1ccccc1)/c1ccc(N2CCOCC2)s1,3,13,0,3,-2,·,·
C[C@@H]1CN([C@@H](C)CO)C(=O)CCCn2nncc2CO[C@H]1CN(C)Cc1ccc(Cl)c(Cl)c1,·,-7,0,1,0,·,·
Cc1cccn2c(=O)c3cc(C#N)c(=O)n(Cc4cccnc4)c3nc12,·,6,0,-6,111*,87*,71*
Cc1ccc(-c2csc3nc4cc(C(=O)NC5CCC(O)CC5)ccc4c(=O)n23)cc1 (stereo unspecified),·,6,-1,-5,30*,0,-2
c1ccc(Cn2cc(-c3ccccc3)cn2)cc1,·,7,-5,3,-1,·,·
Cc1ccc2[nH]c3c(=O)n(Cc4ccncc4)cnc3c2c1,1,-2,5,3,29*,+,182*
SMILES,3CLpro inhibitor,GDH-TPI counter-1,Vc quorum ag,PrPC TRFRET,FBA Mtb inh,Mtb FBA inh conf,GDH-TPI counter-2
CCCCCc1nnc(NC(=O)NS(=O)(=O)c2ccc(C)cc2)s1,-1,2,-4,-2,41*,151*,121*
COc1ccc2[nH]c3c(N4CC(C)OC(C)C4)ncnc3c2c1 (stereo unspecified),-3,·,·,6,·,·,·
NC(=O)c1c(NC(=O)c2ccc([N+](=O)[O-])o2)sc2c1CCCC2,3,8,i,-2,4,·,·
CCN(CC)CCNC(=O)CCc1c(C)nc2c(c(C)nn2-c2ccc(C)c(C)c2)c1C,-2,1,0,-2,36*,197*,196*
Cc1nn(-c2ccccc2)c(=O)c2ccccc12,0,-2,-1,-11,-1,·,·
C(=N\N1CCOCC1)/c1cn(-c2ccccc2)nc1-c1ccccc1,4,3,0,-1,0,·,·
COc1ccc(OC)c(-c2nnc(-c3ccc(C)o3)o2)c1,1,24,1,-4,103*,101*,84*
CCC(C)NC(=S)Nc1ccc2nc(N3CCOCC3)cc(C)c2c1 (stereo unspecified),-3,6,-1,1,29*,1,-2
Nc1nnc(CC(=O)N/N=C/c2ccc(-c3ccc(F)cc3)o2)s1,0,21,-1,-10,2,·,·
CCn1c(C(=O)OC)cc2c1ccn2-c1ccc(F)cc1,2,14,i,2,-7,·,·
COc1ccc(CNC(=O)C[C@H]2C[C@H](C(=O)N(C(C)C)C(C)C)[C@@]3(C)c4[nH]c5cc(-c6ccco6)ccc5c4CCN3C2=O)cc1OC,·,4,-1,2,19,·,·
OCc1ccccc1-c1cnc2cccnn12,·,9,0,-1,105*,113*,86*
Cc1cc(C(=O)O)cc(S(=O)(=O)Nc2ccccc2C(=O)NC2CC2)c1C,·,3,1,9,1,·,·
C=C(C)C(=O)Nc1cccc(C2=NOC3(C2)C[C@H](C(N)=O)N(C(=O)/C=C/C)C3)c1 (stereo partly specified),·,14,0,8,2,·,·
Cc1ccc(S(=O)(=O)N2C3CC(c4ccccc4)N(S(=O)(=O)c4ccccc4Cl)CC3C(=O)C[C@H]2c2ccccc2)cc1 (stereo partly specified),·,·,·,12,·,·,·
COc1ccc(C(=O)/C=C(\Nc2ccc(F)cc2)c2ccc(OC)cc2OC)c(OC)c1,·,·,·,-4,·,·,·
COc1ccc(CC(=O)Nc2cccc(-c3cn4ccccc4n3)c2)cc1,-7,6,0,12,31*,123*,86*
CC(C)c1ccc(-c2nnc(SCC(=O)NC3CC3)n2C)cc1,-2,8,i,-8,-2,·,·
COc1ccc2[nH]c(C(=O)NCCN3CCOCC3)cc2c1,0,2,i,-2,77*,43*,35*
Cc1nc2c(-c3ccc(F)cc3)c(C)nn2c(C)c1CCC(=O)Nc1ccccc1F,4,1,0,6,4,·,·
CCCCCn1c(=N)c(S(=O)(=O)c2ccc(Cl)cc2)cc2c(=O)n3cccc(C)c3nc21,-4,5,-1,·,2,·,·
O=C(Nc1cccc(-c2cn3ccccc3n2)c1)C1CC1,-4,14,0,4,36*,112*,88*
